Inconclusive results are not listed. Entries that show only a call come without a potency. The source made the active and inactive calls. Calls come from the whole dose curve; as a rule, active = well fitted cell-killing curve with a large enough effect in the repeat runs; inconclusive = weak or mixed curves, or effect the other way; inactive = flat fitted curve, though single readings scatter.
Potency is the fitted concentration of half-maximal effect.

This experiment is described as follows: qHTS assay to identify small molecule antagonists of the retinoid acid receptor (RAR) signaling pathway - cell viability counter screen (AID 1159551). Note: nearly all actives have a fitted effect of over 35% in size. To be noted: C3RL4 cells viability, ATP luminescence (CellTiter-Glo), 6 h; series mostly up to 92.4 µM. From the text: U.S. Tox21 Program National Center for Advancing Translational Sciences [NCATS] NIH Chemical Genomics Center [NCGC] U.S. Environmental Protection Agency [EPA] National Institutes of Environmental Health Sciences [NIEHS] National Toxicology Program [NTP] U.S. Food and Drug Administration [FDA] Tox21 Assay Overview: All-trans Retinoic acid (atRA) is the potent natural metabolite of retinol and plays an important role in normal embryonic development and maintenance of cellular phenotype in adult animals. atRA is the activating ligand for the retinoic acid receptors (RARs) which form heterodimers with retinoid X receptors (RXRs) on the retinoic acid response element (RARE). Through activation of the RAR/RXRs nuclear receptors, atRA regulates the transcription of a large number of protein-coding genes and regulatory RNAs. Intracellular levels of atRA are controlled by the retinol signaling pathway (RSP) that regulates the biosynthesis and catabolism of atRA to maintain physiological levels. Chemicals that interfere with the RSP can cause abnormal intracellular levels of atRA and therefore are potential developmental toxicants. To assess compounds for the potential adverse effect on embryonic development through interfering with retinol signaling, a cell-based RARE luciferase reporter gene assay was used. C3RL4 cell line (OARSA/CFSAN/FDA, Laurel, MD) was used to screen Tox21 10K compound library for identifying inhibitors of the RSP. Also cytotoxicity was assessed by determining the viability of cells based on the quantitation of ATP.
Tox21 Assay Protocol Summary: C3RL4 cells were seeded at 1,000/well in 4 uL of assay medium into white solid 1,536-well tissue culture plates (Greiner Bio-One North America Inc. Monroe, NC) using a Multidrop Combi (Thermo Scientific, Waltham, MA) dispenser. After incubation at 37 C and 5% CO2 for an overnight, 23 nL of compounds dissolved in DMSO, positive control or DMSO only were transferred by a Pintool station (Kalypsys, San Diego, CA). One ul of 1 uM (final concentration) of Retinol was added right after the compound addition by using a Flying Reagent Dispenser (FRD) (Aurora Discovery, San Diego, CA). After 6 hr incubation at 37 C and 5% CO2, 5 uL of CellTiter-Glo reagent (Promega Corporation, Madison, WI) was added to each assay plate using an FRD. Luminescence was quantified on a ViewLux plate reader (PerkinElmer, Waltham, MA) after 30 min incubation at room temperature.
Regarding `CC1=CC(=O)/C(=C(/C)O)C(=O)O1`, the Potency entry was “inactive”.

For `S=C(S)NCCNC(=S)S`, the Potency entry was “inactive”. For the compound `COc1ccc(OC)c(OC)c1`, the Potency entry is “inactive”. On the same count and under the same terms, the result for `CCCCOC(=O)/C=C\C(=O)OCCCC` reads “inactive”; that for `C1CCC2OC2C1` (stereo not given), “inactive”. With `CN1CCC(=C2c3ccccc3C=Cc3ccccc32)CC1`, the Potency entry is “inactive”. Regarding `Nc1nc(N)c(-c2ccccc2)s1`, the Potency result was “inactive”. For the compound `Cc1ccc(C(=O)C(C)CN2CCCCC2)cc1` (stereo not given), the Potency entry was “inactive”. Same read-out and setting: in the case of `O=C1c2cccc(O)c2C(=O)c2c(O)cc(CO)cc21` it was “inactive”.

Take `O=C(O)[C@@H]1[C@H]2C[C@H]3c4[nH]c5ccccc5c4CCN3C[C@@H]2CC[C@@H]1O`: the Potency result is “inactive”.

Consider `NC(N)=NN=C(/C=C/c1ccc([N+](=O)[O-])o1)/C=C/c1ccc([N+](=O)[O-])o1`, for which the Potency is 13.3 µM (active). On to `CCCCOCCOCCOCCOCCO`, for which the Potency entry is “inactive”. As to `CCCCCCCC/C=C\CCCCCCCC(N)=O`, the Potency entry was “inactive”. As to `O=S1(=O)c2cccc3cccc(c23)N1CCCN1CCN(c2ccc(F)cc2)CC1`, the Potency result was “inactive”. In the case of `O=[N+]([O-])c1cc[n+]([O-])cc1`, the Potency result was “inactive”. Turning to `O=C(O)/C=C/c1cnc[nH]1`, the Potency entry was “inactive”. As to `CCCCOC(O)CC` (stereo not given), the Potency result is “inactive”.

Consider `CC(C)=CCCC(C)CC=O` (stereo not given), for which the Potency entry is “inactive”. For the compound `CCCCC(CC)COCCCN` (stereo not given), the Potency result was “inactive”.

Consider `CCC(=O)OC(C)(C)C1CC=C(C)CC1` (stereo not given), for which the Potency entry was “inactive”. On to `Oc1ccc(O)c2c(O)cccc12`, for which the Potency entry is “inactive”.

On to `CCc1nn(C2CCCCC2)c2cc(C3(C#N)CCC(C(=O)O)CC3)ccc12` (stereo not given), for which the Potency result was “inactive”. Still for that read-out and setting: in the case of `COc1ccc2[nH]c(S(=O)Cc3ncc(C)c(OC)c3C)nc2n1` (stereo not given) it was “inactive”; in that of `CC(=O)O[C@@H]1C(=O)O[C@@H]2[C@H]1OC(=O)[C@@H]2OC(C)=O`, “inactive”.

In the case of `Nc1ccc(C(=O)N2CC3CC(CN(Cc4ccccc4)C3)C2)cc1`, the Potency result was “inactive”.

Consider `CN(C)CCCNCCCN`, for which the Potency entry is “inactive”. On the same count and under the same terms, the result for `CC(=O)N(CC(=O)N(C)C)c1ccccc1` reads “inactive”. In the case of `O=C(CCN1CCN2CCCC2C1)N1c2ccccc2Sc2ccc(Cl)cc21` (stereo not given), the activity change, negative = cytotoxicity is -0.0558% [at 19 µM] (inactive). Consider `CCN(CC)C(C)=O`, for which the Potency result was “inactive”. On the same count and under the same terms, the result for `Cc1ccc(C(N)=O)cc1N` reads “inactive”.

Turning to `COCCOCCOCCOCCOC`, the Potency entry is “inactive”.

For the compound `CN1CCC(=C2c3ccccc3CCc3sccc32)CC1`, the Potency result is “inactive”.

Regarding `CC(=O)[C@@]1(O)CC[C@H]2[C@@H]3C[C@H](C)C4=CC(=O)CC[C@]4(C)[C@H]3CC[C@@]21C`, the Potency entry was “inactive”.

Consider `CCCCCCCCCCCCCCCCCBr`, for which the activity change, negative = cytotoxicity is 0.698% [at 19 µM] (inactive). With `CC(C)NCC(O)c1cc(O)cc(O)c1` (stereo not given), the Potency entry is “inactive”. Same read-out and setting: the result for `SC1CCCC1` reads “inactive”; that for `CCCc1ccccc1`, “inactive”. On to `O=[N+]([O-])c1cccc(Cl)c1Cl`, for which the Potency result was “inactive”. Take `CC1(C)CCC(C)(C)c2cc(NC(=O)c3ccc(C(=O)O)cc3)ccc21`: the Potency result is “inactive”.

In the case of `CC/C(=C\C(=N/O)C(N)=O)C(C)[N+](=O)[O-]` (stereo not given), the Potency entry is “inactive”.
